# Experimental data from paper PMC7862700, “An all-to-all approach to the identification of sequence-specific readers for epigenetic DNA modifications on cytosine”.
# How the values were obtained:
# Experiment in all cases: DAPPL (digital affinity profiling via proximity ligation, sequencing); 10 mM Tris-HCl pH 7.5, 50 mM NaCl, 1 mM DTT, 4% glycerol, room temperature, 30 min; GST-TFs on glutathione beads, 16-mer random dsDNA library, 0.1% formaldehyde crosslink after washing; high values mean tight binding
# [1] = molecular target: T1, FEV (Homo sapiens, UniProt Q99581 1-238); settings: protein: recombinant; tags: N-terminal GST; dsDNA, one strand shown
# T1 sequence: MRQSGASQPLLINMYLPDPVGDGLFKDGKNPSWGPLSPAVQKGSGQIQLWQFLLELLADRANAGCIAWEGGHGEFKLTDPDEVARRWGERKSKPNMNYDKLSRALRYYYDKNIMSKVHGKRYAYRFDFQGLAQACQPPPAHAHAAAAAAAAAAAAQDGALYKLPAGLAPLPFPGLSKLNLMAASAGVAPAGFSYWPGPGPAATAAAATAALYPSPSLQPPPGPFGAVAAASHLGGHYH
# Outline: (§1)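 Human transcription factors were made in yeast as GST fusions, captured on glutathione beads and barcoded with DNA. With a tag-only sample included, the pool was incubated with 200 nmole of a random double-stranded 16-mer DNA library in Tris/NaCl/DTT/glycerol buffer at room temperature for 30 min, then crosslinked with 0.1% formaldehyde after washing, ligated by proximity, amplified and sequenced. For binding signal, each hexamer's read frequency for a factor is divided by its frequency for the tag-only sample.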
# [2] = molecular target: ETV5 (Homo sapiens, UniProt P41161 1-510); settings: protein: recombinant; tags: N-terminal GST; dsDNA, one strand shown
# Outline: as §1
# [3] = molecular target: HSF1 (Homo sapiens, UniProt Q00613 1-529); settings: protein: recombinant; tags: N-terminal GST; chain copies: 3; dsDNA, one strand shown
# Outline: as §1
# [4] = molecular target: T2, SPIC (Homo sapiens, UniProt Q8N5J4 1-248); settings: protein: recombinant; tags: N-terminal GST; dsDNA, one strand shown
# T2 sequence: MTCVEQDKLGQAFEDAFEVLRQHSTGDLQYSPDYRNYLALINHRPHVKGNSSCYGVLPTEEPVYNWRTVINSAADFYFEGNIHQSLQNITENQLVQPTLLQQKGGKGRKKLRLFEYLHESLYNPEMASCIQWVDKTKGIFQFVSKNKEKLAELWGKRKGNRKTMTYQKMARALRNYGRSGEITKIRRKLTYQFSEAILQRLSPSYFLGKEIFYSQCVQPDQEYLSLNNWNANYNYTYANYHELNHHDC
# Outline: as §1
# [5] = molecular target: ELF4 (Homo sapiens, UniProt Q99607 1-663); settings: protein: recombinant; tags: N-terminal GST; dsDNA, one strand shown
# Outline: as §1
# [6] = molecular target: T3, ELK4 (Homo sapiens, UniProt P28324-2 1-405); settings: protein: recombinant; tags: N-terminal GST; dsDNA, one strand shown
# T3 sequence: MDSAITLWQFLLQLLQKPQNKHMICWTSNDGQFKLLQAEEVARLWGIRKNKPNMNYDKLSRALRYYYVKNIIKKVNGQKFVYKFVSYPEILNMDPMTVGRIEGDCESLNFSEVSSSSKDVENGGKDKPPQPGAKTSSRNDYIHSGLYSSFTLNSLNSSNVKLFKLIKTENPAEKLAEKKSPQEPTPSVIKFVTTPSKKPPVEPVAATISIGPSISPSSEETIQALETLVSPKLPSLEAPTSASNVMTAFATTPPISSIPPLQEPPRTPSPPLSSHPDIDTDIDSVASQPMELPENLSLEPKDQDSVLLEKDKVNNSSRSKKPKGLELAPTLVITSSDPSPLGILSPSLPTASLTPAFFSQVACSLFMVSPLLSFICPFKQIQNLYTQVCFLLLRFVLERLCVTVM
# Outline: as §1
# [7] = molecular target: T4, ETV2 (Homo sapiens, UniProt O00321 1-342); settings: protein: recombinant; tags: N-terminal GST; dsDNA, one strand shown
# T4 sequence: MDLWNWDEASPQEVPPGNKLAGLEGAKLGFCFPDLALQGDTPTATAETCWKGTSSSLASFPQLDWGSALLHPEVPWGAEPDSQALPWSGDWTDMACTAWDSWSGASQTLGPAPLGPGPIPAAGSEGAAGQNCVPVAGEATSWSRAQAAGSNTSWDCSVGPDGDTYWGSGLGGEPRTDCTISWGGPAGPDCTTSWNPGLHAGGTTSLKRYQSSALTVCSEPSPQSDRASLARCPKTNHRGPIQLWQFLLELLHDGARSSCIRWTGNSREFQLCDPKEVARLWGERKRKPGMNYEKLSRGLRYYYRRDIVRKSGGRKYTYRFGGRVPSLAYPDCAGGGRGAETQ
# Outline: as §1
# [8] = molecular target: T5, ELF3 (Homo sapiens, UniProt P78545 1-371); settings: protein: recombinant; tags: N-terminal GST; dsDNA, one strand shown
# T5 sequence: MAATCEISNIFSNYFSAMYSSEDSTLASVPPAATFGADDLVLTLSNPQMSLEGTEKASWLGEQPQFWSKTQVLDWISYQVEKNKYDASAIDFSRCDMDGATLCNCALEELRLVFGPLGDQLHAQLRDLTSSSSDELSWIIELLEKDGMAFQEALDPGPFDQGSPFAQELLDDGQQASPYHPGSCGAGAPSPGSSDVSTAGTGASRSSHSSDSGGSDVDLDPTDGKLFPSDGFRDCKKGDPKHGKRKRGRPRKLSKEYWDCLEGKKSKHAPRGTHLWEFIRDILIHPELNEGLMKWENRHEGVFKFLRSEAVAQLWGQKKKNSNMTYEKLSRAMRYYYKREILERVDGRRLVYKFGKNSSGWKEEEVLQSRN
# Outline: as §1
# [9] = molecular target: CRX (Homo sapiens, UniProt O43186 1-299); settings: protein: recombinant; tags: N-terminal GST; dsDNA, one strand shown
# Outline: as §1
# [10] = molecular target: ETV1 (Homo sapiens, UniProt P50549 1-477); settings: protein: recombinant; tags: N-terminal GST; dsDNA, one strand shown
# Outline: as §1
# [11] = molecular target: T6, ERF (Homo sapiens, UniProt P50548 1-548); settings: protein: recombinant; tags: N-terminal GST; dsDNA, one strand shown
# T6 sequence: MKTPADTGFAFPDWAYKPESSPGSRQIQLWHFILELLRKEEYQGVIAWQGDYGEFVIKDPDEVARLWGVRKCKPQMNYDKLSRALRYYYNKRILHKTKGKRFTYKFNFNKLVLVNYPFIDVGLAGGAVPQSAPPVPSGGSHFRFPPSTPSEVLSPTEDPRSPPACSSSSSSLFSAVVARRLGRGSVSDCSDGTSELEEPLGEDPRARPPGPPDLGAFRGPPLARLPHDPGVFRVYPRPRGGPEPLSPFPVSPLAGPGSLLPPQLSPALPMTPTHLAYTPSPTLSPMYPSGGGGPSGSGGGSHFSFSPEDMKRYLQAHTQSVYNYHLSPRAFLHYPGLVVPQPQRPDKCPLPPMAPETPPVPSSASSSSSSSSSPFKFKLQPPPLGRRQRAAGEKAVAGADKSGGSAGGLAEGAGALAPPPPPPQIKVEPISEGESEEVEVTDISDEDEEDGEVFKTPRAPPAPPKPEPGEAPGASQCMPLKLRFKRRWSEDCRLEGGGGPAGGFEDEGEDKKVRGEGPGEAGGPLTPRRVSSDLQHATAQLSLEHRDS
# Outline: as §1
# [12] = molecular target: T7, ETV3L (Homo sapiens, UniProt Q6ZN32 1-361); settings: protein: recombinant; tags: N-terminal GST; dsDNA, one strand shown
# T7 sequence: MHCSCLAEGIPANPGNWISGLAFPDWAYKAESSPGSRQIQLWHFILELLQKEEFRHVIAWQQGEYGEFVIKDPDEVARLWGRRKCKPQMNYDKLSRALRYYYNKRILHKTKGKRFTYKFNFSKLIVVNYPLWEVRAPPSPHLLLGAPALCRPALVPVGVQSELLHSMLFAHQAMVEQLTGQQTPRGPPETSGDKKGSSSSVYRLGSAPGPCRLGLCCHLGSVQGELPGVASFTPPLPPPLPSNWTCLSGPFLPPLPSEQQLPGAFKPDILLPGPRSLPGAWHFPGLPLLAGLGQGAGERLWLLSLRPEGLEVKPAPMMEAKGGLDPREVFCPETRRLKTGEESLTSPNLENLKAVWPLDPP
# Outline: as §1
# [13] = molecular target: T8, ETS2 (Homo sapiens, UniProt P15036 1-469); settings: protein: recombinant; tags: N-terminal GST; dsDNA, one strand shown
# T8 sequence: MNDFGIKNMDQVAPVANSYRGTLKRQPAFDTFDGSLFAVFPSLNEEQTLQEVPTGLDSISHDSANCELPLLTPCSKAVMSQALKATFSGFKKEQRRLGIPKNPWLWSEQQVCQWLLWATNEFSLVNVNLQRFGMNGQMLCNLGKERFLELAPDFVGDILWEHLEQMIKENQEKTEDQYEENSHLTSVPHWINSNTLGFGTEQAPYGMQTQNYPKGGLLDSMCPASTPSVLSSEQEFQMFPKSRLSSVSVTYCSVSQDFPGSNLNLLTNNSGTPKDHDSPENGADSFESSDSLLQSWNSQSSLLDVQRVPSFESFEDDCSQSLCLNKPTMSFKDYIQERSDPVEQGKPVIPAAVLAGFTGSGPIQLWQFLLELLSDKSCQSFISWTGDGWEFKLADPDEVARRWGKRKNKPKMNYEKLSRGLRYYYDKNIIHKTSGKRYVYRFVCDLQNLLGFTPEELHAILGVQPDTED
# Outline: as §1
# [14] = molecular target: T9, SPDEF (Homo sapiens, UniProt O95238 1-335); settings: protein: recombinant; tags: N-terminal GST; dsDNA, one strand shown
# T9 sequence: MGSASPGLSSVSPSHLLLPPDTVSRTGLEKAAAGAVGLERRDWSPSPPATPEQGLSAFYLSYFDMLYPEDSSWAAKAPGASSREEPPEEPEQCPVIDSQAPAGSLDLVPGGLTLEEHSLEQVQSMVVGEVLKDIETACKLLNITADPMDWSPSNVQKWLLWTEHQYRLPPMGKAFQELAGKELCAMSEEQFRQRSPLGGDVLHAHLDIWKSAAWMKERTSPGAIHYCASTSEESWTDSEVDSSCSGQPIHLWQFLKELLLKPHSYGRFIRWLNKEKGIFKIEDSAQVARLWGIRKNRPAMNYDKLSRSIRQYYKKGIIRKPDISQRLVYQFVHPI
# Outline: as §1
# [15] = molecular target: T10, ETV7 (Homo sapiens, UniProt Q9Y603 1-341); settings: protein: recombinant; tags: N-terminal GST; dsDNA, one strand shown
# T10 sequence: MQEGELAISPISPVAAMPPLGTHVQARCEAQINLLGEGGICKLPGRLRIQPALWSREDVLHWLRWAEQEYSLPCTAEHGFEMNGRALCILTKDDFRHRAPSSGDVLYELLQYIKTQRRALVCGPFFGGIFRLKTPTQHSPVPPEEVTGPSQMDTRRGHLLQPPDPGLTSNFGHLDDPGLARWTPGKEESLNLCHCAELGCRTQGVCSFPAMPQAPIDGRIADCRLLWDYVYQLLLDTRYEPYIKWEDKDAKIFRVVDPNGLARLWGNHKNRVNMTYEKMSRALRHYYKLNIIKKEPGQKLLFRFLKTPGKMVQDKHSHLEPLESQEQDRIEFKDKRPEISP
# Outline: as §1
# [16] = molecular target: T11, ELF5 (Homo sapiens, UniProt Q9UKW6-2 1-255); settings: protein: recombinant; tags: N-terminal GST; dsDNA, one strand shown
# T11 sequence: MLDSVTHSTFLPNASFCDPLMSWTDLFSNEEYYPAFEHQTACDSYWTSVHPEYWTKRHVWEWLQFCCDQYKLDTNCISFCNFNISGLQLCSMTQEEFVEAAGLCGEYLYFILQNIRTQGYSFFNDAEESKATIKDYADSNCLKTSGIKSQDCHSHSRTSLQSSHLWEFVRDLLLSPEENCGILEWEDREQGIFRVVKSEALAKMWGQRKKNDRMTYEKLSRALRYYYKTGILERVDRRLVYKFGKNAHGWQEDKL
# Outline: as §1
# [17] = molecular target: T12, ETV3 (Homo sapiens, UniProt P41162-2 1-143); settings: protein: recombinant; tags: N-terminal GST; dsDNA, one strand shown
# T12 sequence: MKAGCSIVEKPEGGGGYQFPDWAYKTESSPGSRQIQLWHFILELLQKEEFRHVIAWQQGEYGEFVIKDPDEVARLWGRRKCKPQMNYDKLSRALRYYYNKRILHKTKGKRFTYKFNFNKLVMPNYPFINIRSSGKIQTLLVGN
# Outline: as §1
# [18] = molecular target: ETV6 (Homo sapiens, UniProt P41212 1-452); settings: protein: recombinant; tags: N-terminal GST; dsDNA, one strand shown
# Outline: as §1
# Chain of HSF1 (Q00613 whole entry): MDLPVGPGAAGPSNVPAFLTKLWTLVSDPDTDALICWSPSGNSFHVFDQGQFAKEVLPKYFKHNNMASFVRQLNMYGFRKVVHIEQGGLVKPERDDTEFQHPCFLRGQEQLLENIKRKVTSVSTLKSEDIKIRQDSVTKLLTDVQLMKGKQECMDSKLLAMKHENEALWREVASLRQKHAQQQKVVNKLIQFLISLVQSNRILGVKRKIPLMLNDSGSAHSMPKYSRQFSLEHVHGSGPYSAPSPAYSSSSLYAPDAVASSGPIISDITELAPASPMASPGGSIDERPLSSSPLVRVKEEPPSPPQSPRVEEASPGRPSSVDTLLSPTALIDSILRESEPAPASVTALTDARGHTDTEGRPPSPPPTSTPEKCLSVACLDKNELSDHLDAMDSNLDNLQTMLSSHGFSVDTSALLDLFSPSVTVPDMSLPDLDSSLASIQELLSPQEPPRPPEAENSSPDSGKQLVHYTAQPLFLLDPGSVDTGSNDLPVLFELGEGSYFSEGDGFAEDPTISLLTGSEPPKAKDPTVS
# Chain of ETV5 (P41161 whole entry): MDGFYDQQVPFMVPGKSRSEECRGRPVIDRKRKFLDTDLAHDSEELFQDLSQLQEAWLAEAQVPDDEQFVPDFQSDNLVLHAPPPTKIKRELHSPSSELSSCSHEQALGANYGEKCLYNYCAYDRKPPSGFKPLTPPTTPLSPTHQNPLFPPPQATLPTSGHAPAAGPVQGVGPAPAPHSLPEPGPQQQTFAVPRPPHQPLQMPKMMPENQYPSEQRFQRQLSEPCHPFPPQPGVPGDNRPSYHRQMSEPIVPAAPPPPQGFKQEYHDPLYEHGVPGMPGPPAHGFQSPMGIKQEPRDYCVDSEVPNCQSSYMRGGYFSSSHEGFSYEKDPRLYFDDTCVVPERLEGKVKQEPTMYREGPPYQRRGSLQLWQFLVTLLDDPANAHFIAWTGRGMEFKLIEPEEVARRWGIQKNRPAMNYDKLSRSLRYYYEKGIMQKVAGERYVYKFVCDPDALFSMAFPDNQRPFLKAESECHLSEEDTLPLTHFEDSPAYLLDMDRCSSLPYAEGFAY
# Chain of ETV1 (P50549 whole entry): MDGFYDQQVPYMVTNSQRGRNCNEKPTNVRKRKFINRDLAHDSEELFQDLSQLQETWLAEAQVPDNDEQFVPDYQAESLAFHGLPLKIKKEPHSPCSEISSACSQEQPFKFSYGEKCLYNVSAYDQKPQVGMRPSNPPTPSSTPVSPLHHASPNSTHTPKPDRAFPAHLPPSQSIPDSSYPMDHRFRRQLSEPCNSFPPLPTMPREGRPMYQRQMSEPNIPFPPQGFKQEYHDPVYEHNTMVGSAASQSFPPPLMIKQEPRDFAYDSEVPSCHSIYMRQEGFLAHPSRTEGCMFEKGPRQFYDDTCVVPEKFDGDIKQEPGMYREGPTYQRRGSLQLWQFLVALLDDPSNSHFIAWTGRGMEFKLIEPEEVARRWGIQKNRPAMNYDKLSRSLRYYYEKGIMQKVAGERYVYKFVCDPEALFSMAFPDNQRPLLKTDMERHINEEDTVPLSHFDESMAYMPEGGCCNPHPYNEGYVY
# Chain of ETV6 (P41212 whole entry): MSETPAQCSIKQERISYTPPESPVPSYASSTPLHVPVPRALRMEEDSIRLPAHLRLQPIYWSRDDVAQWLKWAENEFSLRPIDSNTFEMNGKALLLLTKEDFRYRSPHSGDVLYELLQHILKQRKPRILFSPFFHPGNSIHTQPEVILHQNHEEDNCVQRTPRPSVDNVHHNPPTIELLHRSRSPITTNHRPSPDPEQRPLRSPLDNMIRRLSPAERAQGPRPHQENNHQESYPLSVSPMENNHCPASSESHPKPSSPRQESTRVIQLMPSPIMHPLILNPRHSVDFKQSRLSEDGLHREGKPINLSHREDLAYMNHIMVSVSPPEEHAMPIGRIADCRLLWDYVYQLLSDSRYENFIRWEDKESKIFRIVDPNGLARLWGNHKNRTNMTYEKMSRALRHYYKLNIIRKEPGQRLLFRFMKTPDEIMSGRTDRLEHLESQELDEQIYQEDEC
# Chain of ELF4 (Q99607 whole entry): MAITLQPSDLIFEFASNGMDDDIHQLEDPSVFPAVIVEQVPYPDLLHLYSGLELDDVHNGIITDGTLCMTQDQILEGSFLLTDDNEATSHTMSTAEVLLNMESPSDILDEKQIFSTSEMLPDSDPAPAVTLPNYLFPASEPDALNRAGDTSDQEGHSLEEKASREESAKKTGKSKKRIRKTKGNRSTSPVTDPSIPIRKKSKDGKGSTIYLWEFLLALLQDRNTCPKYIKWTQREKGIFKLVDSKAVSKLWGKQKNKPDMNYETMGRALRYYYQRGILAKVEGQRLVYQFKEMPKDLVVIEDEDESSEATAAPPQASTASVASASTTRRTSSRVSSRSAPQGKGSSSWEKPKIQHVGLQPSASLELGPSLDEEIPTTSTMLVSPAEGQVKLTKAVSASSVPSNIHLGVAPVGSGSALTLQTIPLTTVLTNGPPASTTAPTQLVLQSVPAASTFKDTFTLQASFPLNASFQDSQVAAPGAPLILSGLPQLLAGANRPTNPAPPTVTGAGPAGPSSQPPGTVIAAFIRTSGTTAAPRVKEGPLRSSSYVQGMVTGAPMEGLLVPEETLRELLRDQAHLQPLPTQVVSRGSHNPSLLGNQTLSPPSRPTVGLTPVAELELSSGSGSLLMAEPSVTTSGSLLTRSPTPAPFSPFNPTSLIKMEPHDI
# Chain of CRX (O43186 whole entry): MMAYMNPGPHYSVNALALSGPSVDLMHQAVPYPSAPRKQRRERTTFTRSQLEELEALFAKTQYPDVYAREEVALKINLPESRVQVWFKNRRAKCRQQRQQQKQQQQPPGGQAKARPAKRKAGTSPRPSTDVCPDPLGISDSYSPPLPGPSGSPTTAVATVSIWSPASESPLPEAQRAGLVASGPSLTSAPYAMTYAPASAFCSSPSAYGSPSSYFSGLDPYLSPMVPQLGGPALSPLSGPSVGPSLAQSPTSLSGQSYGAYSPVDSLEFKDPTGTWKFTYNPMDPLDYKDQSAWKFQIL
sequence,measurement,setting,value
ATCTGG,binding signal,[1],"1.23 fold enrichment (6-mer frequency, TF over GST control)"
same,binding signal,[2],"1.11 fold enrichment (6-mer frequency, TF over GST control)"
same,binding signal,[3],"2.08 fold enrichment (6-mer frequency, TF over GST control)"
same,binding signal,[4],"1.1 fold enrichment (6-mer frequency, TF over GST control)"
same,binding signal,[5],"1.22 fold enrichment (6-mer frequency, TF over GST control)"
same,binding signal,[6],"1.31 fold enrichment (6-mer frequency, TF over GST control)"
same,binding signal,[7],"1.23 fold enrichment (6-mer frequency, TF over GST control)"
same,binding signal,[8],"1.23 fold enrichment (6-mer frequency, TF over GST control)"
same,binding signal,[9],"1.65 fold enrichment (6-mer frequency, TF over GST control)"
same,binding signal,[10],"1.24 fold enrichment (6-mer frequency, TF over GST control)"
same,binding signal,[11],"1.25 fold enrichment (6-mer frequency, TF over GST control)"
same,binding signal,[12],"1.2 fold enrichment (6-mer frequency, TF over GST control)"
same,binding signal,[13],"1.11 fold enrichment (6-mer frequency, TF over GST control)"
same,binding signal,[14],"1.06 fold enrichment (6-mer frequency, TF over GST control)"
same,binding signal,[15],"1.14 fold enrichment (6-mer frequency, TF over GST control)"
same,binding signal,[16],"1.11 fold enrichment (6-mer frequency, TF over GST control)"
same,binding signal,[17],"1.16 fold enrichment (6-mer frequency, TF over GST control)"
same,binding signal,[18],"1.1 fold enrichment (6-mer frequency, TF over GST control)"
